Source: PubChem BioAssay
The list is not random: actives were taken first. Their share in the collection is about 2.1%.
PvdQ acylase – blocks Pseudomonas aeruginosa PvdQ acylase activity | purified PvdQ acylase, fluorescence plate reader | actives 0.063% (n = 340,000) | inhibition, % at 10 µM; in the data active = inhibition above about 30%, passing the limit was not always enough
ERAP1 HTS inh – ERAP1 (human) enzyme inhibition; recombinant ERAP1, Leu-AMC fluorescence, 60 min; inhibition, % at 10.7 µM; actives 0.15% (n = 340,000); Q9NZ08; AID 652197;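 active = mean replicate inhibition of at least 30%, or all replicates individually reaching that 30% level; inactive = mean below 30% and not every replicate reaching it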
F508del corr – correctors of CFTR F508del function in bronchial epithelial cells. CFBE cells, YFP halide quenching; stimulated with forskolin plus potentiator P3; % fluorescence drop versus neutral controls. activity (quench increase), % at 7.58 µM. actives 0.36% (n = 350,000). AID 720511;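 active = mean added fluorescence quench of at least 8% versus neutral control, with both replicates also reaching 8%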;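 also: cells transiently co-express mutant CFTR-F508del with the halide-sensitive YFP; corrector assay measuring rescue of mutant channel to the surface after 24 h compound exposure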
ARNT-TACC3 inh – disrupts binding between human ARNT and TACC3; Q9Y6A5; AlphaScreen His-ARNT PAS-B/GST-TACC3 binding, luminescence; TACC3 fragment carries E629A point mutation; inhibition, % at 9.99 µM; actives 0.66% (n = 390,000); AID 623870;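 active = mean inhibition of replicates at least 50% and at least half of replicates each reaching 50%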
Ecoli rRNA inh – inhibits bacterial ribosomal RNA function over humanized ribosomes; E. coli WT GFP vs humanized-ribosome RFP mutants, fluorescence, 24 h; active compounds read low; DMSO median 0, no signal -100; GFP signal change (wild-type ribosome), % (no concentration beside the values); actives 1.6% (n = 350,000); AID 720706;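 active = significant combined selectivity score with lowered wild-type GFP, culture density cut under 30%, mutant RFP and density less affected; inactive = any of these conditions unmet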
Numbers stand for hits; – = inactive; · = no result given.

SMILES	PvdQ acylase	ERAP1 HTS inh	F508del corr	ARNT-TACC3 inh	Ecoli rRNA inh
COc1ccccc1-c1ccc2c(c1)O[C@H](CN(C)S(=O)(=O)c1ccc(F)cc1)[C@H](C)CN([C@@H](C)CO)S2(=O)=O	·	–	–	–	–
CCCC(C)C(=O)Nc1ccc(S(N)(=O)=O)cc1 (stereo not given)	–	–	–	–	–
O=[N+]([O-])c1ccc(O)c(C(C#Cc2ccccc2)N2CCOCC2)c1 (stereo not given)	–	–	–	–	-32
O=C(COC(=O)/C=C/c1cccc(Br)c1)NC1CCCCCC1	42	–	–	–	–
COc1ccc(C(=O)Nc2ccc3c(c2)OC[C@@H](C)N(Cc2cocn2)C[C@H](C)[C@H](OC)CN(C)C3=O)cc1	·	–	–	–	–
C[C@H]1CN(C)C(=O)Cc2cc(N)ccc2O[C@H]1CN(C)C(=O)OC(C)(C)C	·	·	·	·	–
Cc1cccc(NC(=S)NNC(=O)Cc2ccccc2)c1	–	·	·	–	·
O=C(N/N=C/c1ccccc1O)c1cc[n+]([O-])cc1	–	–	–	63.4	–
COc1cccc(/C=N/NC(=O)CNC(=O)C2COc3ccccc3O2)c1O (stereo not given)	–	–	·	·	-20
COc1ccc(CC(=O)NCc2ccc(-n3cccc3)cc2)cc1OC	–	–	11.0	–	–
O=C(c1ccccc1)N(Cc1ccccc1)c1ccccn1	–	·	·	–	·
CCN(CC)C(=S)SSC(=S)N(CC)CC	–	–	14	–	–
C[C@H](CO)N1C[C@H](C)[C@H](CN(C)C)Oc2ccc(NC(=O)Nc3ccccc3)cc2CC1=O	·	–	–	–	–
O=C(COC(=O)CSc1ccc([N+](=O)[O-])cc1)NCC1CCCO1 (stereo not given)	–	–	–	·	–
C[C@@H]1CN([C@H](C)CO)C(=O)c2cc(NC(=O)Nc3ccc(C(F)(F)F)cc3)ccc2O[C@@H](C)CCCCO[C@@H]1CN(C)S(=O)(=O)c1cn(C)cn1	·	·	–	–	–
O=C(COc1ccc(Cl)cc1Cl)c1ccc[nH]1	–	·	–	–	-31
COCC(=O)N1[C@@H]2CN(C(=O)Nc3cc(F)ccc3F)c3ccccc3[C@@H]2[C@@H]1CO	·	–	–	–	–
COc1ccc(OC)c(N(CC(=O)NN=C2CCN(C)CC2)S(=O)(=O)c2ccccc2)c1	–	–	–	–	–
COc1cc(OC)c(C2=NOC(C(=O)N3CCc4ccccc4C3)C2)cc1Cl (stereo not given)	–	–	–	–	-26.4
COc1ccc(C2C3=C(CC(C)(C)CC3=O)Oc3ncn(CCO)c(=N)c32)cc1OC (stereo not given)	–	·	·	–	·
CCC(=O)Nc1ccc2c(c1)C(=O)N(C)C[C@@H](OC)[C@H](C)CN(C(=O)c1ccccc1F)[C@@H](C)CO2	·	–	–	–	–
COc1ccc(-n2c(CCC(=O)O)ccc2-c2ccccc2)cc1	–	–	–	–	-25.4
O=C(Nc1nnc(C2=COCCO2)o1)C1CCCCC1	–	–	–	50	–
CCC(=O)NC(=S)NNC(=O)c1ccc(OC)cc1	–	·	·	68.0	·
O=C(O)C1CCCCC1C(=O)NCCc1c[nH]c2ccccc12 (stereo not given)	–	·	·	–	·
SMILES	PvdQ acylase	ERAP1 HTS inh	F508del corr	ARNT-TACC3 inh	Ecoli rRNA inh
Cc1n[nH]c(C)c1S(=O)(=O)N1CCC(C(=O)N2CCn3c2nc2ccccc23)CC1	–	–	–	–	-23
C[C@@H]1CCCCO[C@@H](CN(C)S(C)(=O)=O)[C@@H](C)CN([C@H](C)CO)C(=O)c2cc(NC(=O)c3ccccc3)ccc2O1	·	–	–	–	–
COc1ccc(C(=O)O)cc1S(=O)(=O)N1CCCc2ccccc21	–	–	–	11	–
Cc1ccc(-n2nnnc2SCC(=O)NC2CCCc3ccccc32)c(C)c1 (stereo not given)	–	·	·	–	·
COc1ccc(S(=O)(=O)Nc2ccc3c(c2)CC(=O)N([C@@H](C)CO)C[C@@H](C)[C@@H](CN(C)C(=O)Nc2ccccc2)O3)cc1	·	–	–	–	–
CCCNc1nc(N2CCCC2)nc(N2CCCC2)n1	–	–	–	–	-21
O=C(CN1C(=O)C2(OCCO2)c2cc(Br)ccc21)NO	–	34.3	–	–	–
CCOC(=O)C1CCCN(C(=S)Nc2ccc(Nc3ccccc3)cc2)C1 (stereo not given)	–	–	–	–	-30
COc1cc2cc(C(=O)NCCc3c[nH]c4ccccc34)c(N)nc2cc1OC	·	·	–	·	-31
O=S(=O)(O)c1cc(O)c2cc(Nc3ccccc3)ccc2c1	–	43	–	–	–
